# Bst PK mod = Pyruvate Kinase; AID 361, 2006; Potency, µM; purified pyruvate kinase, luminescence ATP production; ribose 5-phosphate activator present at AC10; 51,000 tested, 1.2% active; in the data active means potency below about 11 µM; inconclusive means mostly about 12 µM to 25 µM;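 the screen sought inhibitors and activators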;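 further: scaled between full activation by ribose 5 phosphate and full inhibition by luteolin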
# GBA mod = Glucocerebrosidase. Lysosomal acid glucosylceramidase (Homo sapiens), P04062. purified enzyme, resorufin glucoside fluorescence (screen aimed at inhibitors), 20 min. Potency, µM. 48,000 tested, 1.1% active; in the data active means potency below about 15 µM; inconclusive means mostly about 16 µM to 33 µM;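 further: the screen sought inhibitors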
# Target sequence (P04062 whole entry, looked up): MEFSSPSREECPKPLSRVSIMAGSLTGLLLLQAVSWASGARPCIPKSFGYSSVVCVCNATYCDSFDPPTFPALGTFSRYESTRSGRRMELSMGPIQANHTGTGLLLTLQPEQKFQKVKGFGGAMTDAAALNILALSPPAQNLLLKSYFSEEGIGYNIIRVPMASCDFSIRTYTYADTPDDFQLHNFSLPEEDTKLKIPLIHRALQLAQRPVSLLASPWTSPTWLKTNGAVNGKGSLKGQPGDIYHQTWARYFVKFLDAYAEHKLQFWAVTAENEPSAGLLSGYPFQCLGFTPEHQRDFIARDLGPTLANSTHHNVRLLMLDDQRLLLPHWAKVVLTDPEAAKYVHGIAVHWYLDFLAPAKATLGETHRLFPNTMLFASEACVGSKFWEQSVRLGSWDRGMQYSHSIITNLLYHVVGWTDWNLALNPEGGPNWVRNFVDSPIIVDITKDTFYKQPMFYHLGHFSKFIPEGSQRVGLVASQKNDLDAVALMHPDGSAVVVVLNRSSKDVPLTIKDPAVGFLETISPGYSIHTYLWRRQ
#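 Wild-type enzyme at 0.2 nM final in 50mM citric acid/KH2PO4, 10mM sodium taurocholate, 0.01% tween-20, pH 5.9, with resorufin beta-D-glucopyranoside at 30 uM final. Compounds titrated, 20 min at RT, red fluorescence read; AC50 from titration.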
# Casp7 inh = qHTS Assay for Allosteric/Competitive Inhibitors of Caspase-7; P55210; recombinant caspase-7, Ac-DEVD-AFC fluorescence rate; 75,000 tested, 0.02% active; Potency, µM (doses to about 57.5 µM), without a hit: top-dose activity change, negative = inhibition, hits mostly inhibitors; AID 889, 2007; active means well fitted inhibition curve with a large enough effect in the main read-out, with a control signal flat, not every such curve was filed as active; inconclusive means small, poorly fitted or top-dose-only effect, or a change in a side signal; further: % of control where 0% means no effect
# Luciferase inh = qHTS Assay for Inhibitors of Firefly Luciferase. Luciferin 4-monooxygenase (Photinus pyralis), P08659. purified firefly luciferase, luminescence, 8 min. 72,000 tested, 2.2% active. Potency, µM (doses to about 57.1 µM), for inactives: top-dose activity change, negative = inhibition, actives largely listed as inhibitors; further: on the % scale 0 is the no-effect control and ±100 the full control effect; nearly all actives have a fitted effect of over 40% in size
#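 Here, luciferase activity is measured as luminescence following an 8 min room-temperature reaction at 10 uM ATP, pH 7.2. Every library sample is titrated.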
# Caspase-1 inhib = qHTS Assay for Allosteric/Competitive Inhibitors of Caspase-1; Caspase-1 enzyme, Ac-WEHD-AFC fluorogenic rate; Potency, µM (doses to about 57.5 µM), inactives show at the highest dose activity change, negative = inhibition, most hits filed as inhibitors; 75,000 tested, 0.03% active; AID 900, 2007;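 further: plate controls were vehicle for no effect and no substrate for full effect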
# * hit, by the source's call; i = inactive; ? = inconclusive; · = no result given; ! = not confirmed by another sample; [ ] = another dose, or the depositor's remark. In the library only some 3.1% were active in any assay of this set; here they are far more common. Unless noted, the call rests on the fitted dose curve; in most records, active means well fitted inhibition curve with a large enough effect; inconclusive means small, poorly fitted or top-dose-only effect; inactive means flat fitted curve, though single readings scatter. Potency means the concentration at half of the fitted maximal effect.
SMILES,Bst PK mod,GBA mod,Casp7 inh,Luciferase inh,Caspase-1 inhib
COc1ccc(-c2cc(C(=O)N3CCCc4ccccc43)no2)cc1,i,>77,-1%,16µM*,-2%
O=C(COc1ncnc2ccccc12)c1ccc2c(c1)OCCO2,·,>77,5%,13µM*,0%
C=C(CO)[C@H]1Cc2c(ccc3c(=O)c4c(oc23)COc2cc(OC)c(OC)cc2-4)O1,·,·,·,-5%[11.4 µM],·
COc1ccc2cc3c(N)c(C(=O)N4CCCC4)sc3nc2c1,?,>77,-15%,?,-13%
CC(C)Cn1cc(C(=O)NCC2CCCO2)c2c3ccccc3n(C)c2c1=O (centres undefined),·,>77,1%,-18%,2%
CCc1ccc2oc(-c3cccc(NC(=O)c4cccnc4)c3)nc2c1,4.1*,?,-2%,5µM*,-3%
O=S(=O)(O)c1ccc(NN(c2c(O)ccc3ccccc23)S(=O)(=O)O)cc1,·,·,-3%[11.5 µM],-3%[11.4 µM],5%[11.5 µM]
O=c1[nH]c(SCc2c(Cl)c(Cl)c(Cl)c(Cl)c2Cl)nc(=S)[nH]1,·,·,?,3%[11.4 µM],3%[11.5 µM]
Cc1ccc(C(=O)Nc2sc3c(c2C(=O)O)CCCCC3)o1,i,>77,-1%,20µM*,0%
CC(C)c1cc(C(=O)Nc2cccc(Cl)c2)no1,i,>77,-1%,13µM*,-1%
CC(C)(C)C1CCc2onc(C(=O)NC3CCCC3)c2C1 (centres undefined),>57,>77,-1%,1%,0%
CCc1ccc(S(=O)(=O)Nc2ccc(O)c(C(=O)O)c2)cc1,·,·,1%,·,0%
N#Cc1nc(-c2ccc(Cl)cc2)oc1N1CCCCC1,5.1*,·,·,2%[25.5 µM],·
Cc1cc(S(=O)(=O)N(C)CCc2ccccc2)ccc1-n1cnnn1,>57,·,0%,3%,-2%
N#C/C(=C\NC(=S)c1ccncc1)c1nc2ccccc2s1,·,·,-15%[11.5 µM],-2%[11.4 µM],-10%[11.5 µM]
Oc1ccc2cc(SSc3ccc4cc(O)ccc4c3)ccc2c1,·,·,-3%,·,-4%
C[C@@H]1O[C@@H](n2cc(F)c(=O)[nH]c2=O)[C@H](O)[C@@H]1O,·,·,2%,0%,-2%
CCOC(=O)c1cnc(SCc2ccccc2)nc1N,·,>77,-1%,16µM*,1%
CC(=O)Nc1cccc(-c2nc3ccc(NC(C)=O)cc3[nH]2)c1,i,>77,2%,16µM*,-1%
COC(=O)c1ccccc1NC(=O)COC(=O)c1cccnc1,>57,>77,2%,-3%,-2%
O=C(Cc1cc(=O)[nH]c(=O)[nH]1)NCC1CCCO1 (centres undefined),·,·,-5%,3%,-4%
Oc1ccccc1OCc1nc2ccccc2s1,·,·,1%,20µM*,-1%
Cc1cc(N2CCOCC2)nc2ccc(Cc3ccc4nc(N5CCOCC5)cc(C)c4c3)cc12,·,·,-3%[11.5 µM],0%[11.4 µM],1%[11.5 µM]
O=C(Cc1ccc2cccnc2c1)c1ccc(O)cc1O,6*,>77,-1%,1%,0%
CCOc1nc(-c2ccc(OC)cc2)ccc1-c1noc(-c2ccncc2)n1,>57,>77,-4%,2%,-6%
SMILES,Bst PK mod,GBA mod,Casp7 inh,Luciferase inh,Caspase-1 inhib
C[C@@H]1CC2(OC(O)[C@]3(C)O[C@H]23)O[C@H]2C[C@@]3(C)[C@@H]4CC[C@H]5C(C)(C)C(O[C@@H]6OC[C@@H](O)[C@H](O)[C@H]6O)CC[C@@]56C[C@@]46CC[C@]3(C)[C@@H]12 (some centres undefined),·,·,0%,·,-1%
Cc1cc(/C=c2/sc3nc4ccccc4n3c2=O)c(C)n1-c1ccccn1,0.84*,·,·,0.5µM*,·
O=C(O)Cn1c(=O)oc2cc(S(=O)(=O)N3CCOCC3)ccc21,·,·,1%,-1%,-2%
Cc1cc(NC(=O)c2ccc(NC(=O)c3cccs3)cc2)no1,>57,2.4*,0%,0%,0%
CCOc1ccc2nc(NC(=O)COC)sc2c1,i,>77,-2%,20µM*,1%
CC(C)(CO[C@H]1C[C@H]2CC[C@@]1(C)C2(C)C)[N+](=O)[O-],·,·,0%[11.5 µM],3%[11.4 µM],-4%[11.5 µM]
O=C(Nc1cccc(Br)c1)c1cc2ccccc2o1,·,·,-2%,7.9µM*,-6%
CN(C)CCNS(=O)(=O)N(C)C,·,·,1%[11.5 µM],1%[11.4 µM],0%[11.5 µM]
CN(Cc1ccccc1)c1ncnc2c1cnn2-c1ccccc1,?,>77,-3%,13µM*,-3%
CC(=O)Nc1ccc2nc(-c3cccnc3)[nH]c2c1,>57,·,2%,-12%,-1%
CCOc1ncccc1C(=O)Nc1ccc(-c2cn3ccsc3n2)cc1,>57,>77,-15%,0%,-13%
COc1ccccc1C(=O)Nc1nc2ccc(S(C)(=O)=O)cc2s1,·,·,0%,-17%,-2%
CC(C)(C)c1c2c(c(C(C)(C)C)c3c1OCN(Cc1ccccc1)C3)OCN(Cc1ccccc1)C2,·,·,-7%[11.5 µM],2%[11.4 µM],2%[11.5 µM]
NC1=NC2(CCC(c3ccccc3)CC2)n2c(nc3ccccc32)N1 (centres undefined),>57,15*,-11%,1%,?
CNC(=O)c1cc2ccccc2o1,>26,·,·,-1%[25.5 µM],·
CC(=O)N1CN(Cc2ccccn2)Cc2c1sc1c2CCCC1,>57,15*,-28%,-1%,?
CC(=O)c1cccc(NC(=O)c2cc(-c3ccc(F)cc3)on2)c1,>57,>77,-2%,-6%,1%
Cc1nnc(SCc2nnc(-c3ccc(Cl)cc3)o2)n1-c1ccccc1,7.5*,>77,-4%,-1%,0%
O=C(CSc1ccc(-c2nc3ccccc3[nH]2)cn1)N1CCN(C(=O)c2ccco2)CC1,i,·,6%,20µM*,0%
CCC(=O)N[C@@H]1CCc2cccc(OC)c2C1,·,·,-2%,25µM*,0%
CCCOc1ccccc1NC(=O)CC1Nc2ccccc2NC1=O (centres undefined),>57,14*,-1%,-1%,-5%
O=C(CSc1nnnn1-c1cccc2ccccc12)N1CCOCC1,8*,>77,0%,-2%,-1%
CCOC(=O)C(/C(N)=N/C(=O)Nc1ccccc1)=C(\C)O,·,·,0%,13µM*,-2%
CCCCCCCCCCCCCCCCCC(=O)O[C@H](CC(=O)O)C[N+](C)(C)C,·,·,-1%,-3%,1%
CO[C@@H]1COC(=O)[C@@H](CCSC)NC(=O)C/C=C\[C@@H](C)COC(=O)[C@H](C)NC(=O)C/C=C\[C@H]1C,·,·,-3%[11.5 µM],1%[11.4 µM],-2%[11.5 µM]
SMILES,Bst PK mod,GBA mod,Casp7 inh,Luciferase inh,Caspase-1 inhib
S=C(Nc1ccccn1)c1ccccn1,·,·,2%,20µM*,-1%
O=C(Nc1cccnc1)Nc1ccccc1Cl,·,15*,-1%,-19%,3%
COc1ccc2cc3cc(C(=O)NCCN4CCc5ccccc5C4)oc3nc2c1,0.76*,>77,-7%,-1%,-12%
CCCSc1ncnc2c1oc1ccccc12,·,>77,-2%,-6%,0%
COc1ccccc1Nc1nc(N)nc(CN2CCOCC2)n1,·,·,-3%,4%,-1%
O=C(c1ccc(Cl)s1)N1CCc2ccccc21,·,>77,0%,13µM*,-1%
CC(C)C(NC(=O)C1CCCCC1)C(=O)Nc1ccc2c(c1)OCCO2 (centres undefined),?,>77,1%,13µM*,2%
COc1cccc(-n2nnc3c(=O)n(Cc4ccccc4Cl)cnc32)c1,6.9*,>77,0%,-2%,-1%
CCc1ccc(NC(=O)c2cc(C(C)C)on2)cc1,i,>77,-3%,13µM*,0%

# Screening results from PubChem.
